Potency and affinity values are given separately. Activity calls are given as the source filed them.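 How the source made its calls: active means signal-lowering compounds whose fitted half-maximal concentration is at or below twice the top tested dose in every run; inconclusive means runs disagree, flat 30 to 70% inhibition, or poor curve fit; inactive means the rest.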
What follows are compounds tested against Protein S100-A4 (Homo sapiens) (UniProt P26447) (assay: human S100A4 peptide interaction inhibition curves – biochemical, fluorescence polarization, cherry-picked hits, dose response (AID 687001)). Settings: FP, S100A4/TAMRA-myosin IIA peptide binding; series mostly up to 11 µM.
Chain of Protein S100-A4 (Homo sapiens) (P26447 whole entry, looked up): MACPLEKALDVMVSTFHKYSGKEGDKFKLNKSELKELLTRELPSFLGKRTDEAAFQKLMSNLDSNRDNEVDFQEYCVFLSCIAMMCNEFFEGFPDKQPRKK

outcome, inactive:
CC(C)(O)C#Cc1ccc([C@H]2[C@H](CO)N3CCCCN(C(=O)c4ccc(F)cc4)C[C@@H]23)cc1
COc1ccc(CCN2CC(C(=O)NCCN3CCNC3=O)CCC2=O)cc1 (stereo unspecified)
Cc1noc(C)c1S(=O)(=O)N(C)C[C@H]1Oc2ccc(N(C)C)cc2CC(=O)N([C@H](C)CO)C[C@H]1C
CCOc1ccc(N(CC)C(=O)CCS(=O)(=O)c2cccc3nonc23)cc1
CNC[C@H]1OCCCC[C@@H](C)Oc2ccc(NC(=O)C3CCCCC3)cc2C(=O)N([C@@H](C)CO)C[C@@H]1C
CCn1c(=O)c2ccccc2n2c(SCC(N)=O)nnc12
C[C@@H]1CN([C@H](C)CO)C(=O)c2cc(C#CC3CC3)cnc2O[C@@H]1CN(C)S(C)(=O)=O
COc1cc(/C=C2\SC(=S)N(NC(=O)c3cccc(O)c3)C2=O)ccc1O
COc1ccc(NC(=O)N(C)C[C@@H]2OCCCC[C@@H](C)Oc3ccc(NS(=O)(=O)c4ccc(Cl)cc4)cc3C(=O)N([C@H](C)CO)C[C@@H]2C)cc1
Cc1c(C(=O)OCC(=O)N(C)CC(=O)Nc2ccc(F)cc2)oc2ccccc12
Cc1ccc(S(=O)(=O)NCCC(=O)NCC(=O)Nc2c(C)cccc2C)cc1C
CC1CCN(c2nc3c(c(=O)[nH]c(=O)n3C)n2CC(C)CSc2nnnn2-c2ccccc2)CC1 (stereo unspecified)
CCCC(=O)Nc1ccc2c(c1)OC[C@@H](C)N(Cc1ccc(-c3ccccn3)cc1)C[C@H](C)[C@H](OC)CN(C)C2=O
CNC[C@@H]1OCCCC[C@@H](C)Oc2ccc(NS(=O)(=O)c3cccs3)cc2C(=O)N([C@H](C)CO)C[C@H]1C
COc1ccccc1NC(=O)N1CC(=O)N2[C@H](CO)[C@H](c3ccc(-c4ccc(F)cc4)cc3)[C@@H]2C1
CCNC(=O)[C@H]1[C@H](CO)[C@H]2Cn3c(ccc(-c4ccc(F)cc4)c3=O)[C@@H]1N2C
C[C@@H]1CN([C@@H](C)CO)C(=O)c2cc(NC(=O)NC3CCCCC3)ccc2O[C@@H](C)CCCCO[C@@H]1CN(C)S(=O)(=O)c1cn(C)cn1
C[C@@H]1CN([C@H](C)CO)C(=O)c2cc(NS(=O)(=O)c3ccc(Cl)cc3)ccc2O[C@@H](C)CCCCO[C@H]1CN(C)Cc1ccc(Cl)c(Cl)c1
COc1ccc2c(c1OC)C(=O)N1N=C(c3ccc(Cl)cc3)CC21 (stereo unspecified)
CO[C@@H]1CN(C)C(=O)c2ccc(NC(=O)c3ccc4c(c3)OCO4)cc2OC[C@@H](C)N(Cc2ccc3c(c2)OCO3)C[C@H]1C
CCCc1cc(C(=O)Nc2cccc3ccccc23)n(C)n1
CON(C)S(=O)(=O)c1cccc(C(=O)Nc2cccc(S(=O)(=O)NC3=NCCCCC3)c2)c1
O=C(NCCCN1CCC(Cc2ccccc2)CC1)C1CCC(=O)N1C1CCCC1 (stereo unspecified)
O=C(c1ccc(N2C(=O)CCC2=O)cc1)N1CCCSC1=Nc1ccccc1
COC(=O)C[C@@H]1CC[C@H](NC(=O)c2cnccn2)[C@@H](CO)O1
CC(C)C[C@H]1CN(CCCC[C@@H]2CNC(=O)C(=O)N2Cc2ccccc2)C(=O)C(=O)N1Cc1ccccc1
CCC(=O)N1C[C@H](O)COC[C@H]2O[C@H](CC(=O)NCc3cc(F)cc(F)c3)CC[C@@H]21
CCNC(=O)[C@H]1N[C@H]2c3ccc(-c4cccc(C(=O)N(C)C)c4)c(=O)n3C[C@H]2[C@@H]1CO
O=C(CN1C(=O)NC2(CCCCCCC2)C1=O)Nc1c(Cl)cccc1Cl
CCOC(=O)C1=C(c2ccccc2)NC(=O)NC1c1cc(OC)c(OC)c(OC)c1 (stereo unspecified)
O=C(Nc1ccc(F)cc1)N1CCCCN2[C@H](CO)[C@H](c3ccc(C#Cc4ccccn4)cc3)[C@H]2C1
Cc1cc2c(cc1S(=O)(=O)N1CCN(c3cccc(C)c3C)CC1)OCCN2C
COc1ccc(-c2cnc(SCCNC(=O)c3ccc4c(c3)OCO4)[nH]2)cc1
CCOC1=C2[C@H](c3ccccc3)N(S(=O)(=O)c3ccc(C)cc3)C(C(C)(C)C)[C@H]2C(C#N)(C#N)C(C#N)(C#N)C1 (stereo partly specified)
COc1cccc(CNC(=O)C2CCCN(S(=O)(=O)c3ccc4c(c3)C(C)(C)C(=O)N4C)C2)c1 (stereo unspecified)
COc1cccc(CN2CC(C(=O)NCC3CCOCC3)CCC2=O)c1 (stereo unspecified)

Reference: PubChem BioAssay AID687001 (Broad Institute, 2013)
